Experimental data as given in PubChem BioAssay (NCI).
The panel holds about 83,000 compounds, 20% with a hit somewhere; the sample as a whole holds those more often.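 Single-concentration screen, 48 h exposure, 96-well plates. Endpoint: percent growth. Below 10 = active.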 Activity calls are given as the source filed them.

Experiments:
Assay in all cases: NCI-60 one-dose screen, 48 h (100 = growth as untreated, 0 = no growth, -100 = all killed)
Conditions in all cases: 10 µM unless noted
SR leukemia = test system: SR leukemia
RPMI-8226 leukemia = test system: RPMI-8226 leukemia
OVCAR-8 ovarian = test system: OVCAR-8 ovarian
OVCAR-5 ovarian = test system: OVCAR-5 ovarian
OVCAR-4 ovarian = test system: OVCAR-4 ovarian
SK-OV-3 ovarian = test system: SK-OV-3 ovarian
IGROV1 ovarian = test system: IGROV1 ovarian
HS 578T breast = test system: HS 578T breast
NCI/ADR-RES ovarian = test system: NCI/ADR-RES ovarian
OVCAR-3 ovarian = test system: OVCAR-3 ovarian

Measured: growth

CC[C@H](CO)Nc1ccc2ncc(C#Cc3cncc(C(=O)Nc4ccc(CN5CCN(C)CC5)c(C(F)(F)F)c4)c3)n2n1
active: SR leukemia -42.9% | RPMI-8226 leukemia -44.8% | OVCAR-8 ovarian -58.1% | OVCAR-5 ovarian -38.1% | OVCAR-4 ovarian -47.7% | SK-OV-3 ovarian -45.6% | IGROV1 ovarian -33.1% | HS 578T breast -43.9%
inactive: NCI/ADR-RES ovarian 54.3%

COc1ccc(NC(=O)Nc2ccc3c(ccn3C(=O)c3cccc(F)c3)c2)cc1
inactive: SR leukemia 42.7% | RPMI-8226 leukemia 78.9% | OVCAR-8 ovarian 89.1% | OVCAR-5 ovarian 62.3% | OVCAR-4 ovarian 48.1% | SK-OV-3 ovarian 106% | IGROV1 ovarian 69.1% | HS 578T breast 31.6% | NCI/ADR-RES ovarian 65.5%

COc1ccc(NC(=O)CSc2nnc(-c3ccc4nc(-c5ccc(OC)c(OC)c5)[nH]c4c3)o2)cc1OC
inactive: SR leukemia 104% | RPMI-8226 leukemia 98.6% | OVCAR-8 ovarian 101% | OVCAR-5 ovarian 95.2% | OVCAR-4 ovarian 106% | SK-OV-3 ovarian 120% | IGROV1 ovarian 91.3% | HS 578T breast 97.5% | NCI/ADR-RES ovarian 96.1%

CNC(=O)c1cc(Oc2ccc3nc(NC(=O)c4cc(N5CCOCC5)cc(C(F)(F)F)c4)sc3c2)ccn1
inactive: SR leukemia 27.1% | RPMI-8226 leukemia 51.6% | OVCAR-8 ovarian 65.5% | OVCAR-5 ovarian 97.1% | OVCAR-4 ovarian 64.8% | SK-OV-3 ovarian 97.9% | IGROV1 ovarian 99.6% | HS 578T breast 79.2% | NCI/ADR-RES ovarian 80.2%

Cc1cc2ncc(-c3cc4ccccc4c(N4CCN(C)CC4)n3)nc2cc1C
inactive: OVCAR-8 ovarian 67.9% | OVCAR-5 ovarian 31.9% | OVCAR-4 ovarian 37.6% | SK-OV-3 ovarian 87.5% | IGROV1 ovarian 42.3% | HS 578T breast 61.9% | NCI/ADR-RES ovarian 40.2%
active: SR leukemia -39.9% | RPMI-8226 leukemia -12.2%

C[C@@H]1C[C@H]2C(=O)O[C@@H](C)C(NC(=O)[C@H](Cc3cc(F)cc(F)c3)NC(=O)Nc3ccc(Cl)cc3F)C(=O)N3CCC[C@H]3C(=O)N3CCCC[C@H]3C(=O)N[C@@H](CO)C(=O)N2C1 (stereo partly specified)
inactive: SR leukemia 31.2% | RPMI-8226 leukemia 14.9% | OVCAR-8 ovarian 21.9% | OVCAR-5 ovarian 35.3% | OVCAR-4 ovarian 22.6% | SK-OV-3 ovarian 22.1% | IGROV1 ovarian 47.9% | HS 578T breast 33.4% | NCI/ADR-RES ovarian 47.5%

COc1cc2nc(Cl)nc(Nc3cccc(C4=Nc5c(N)nc(N)nc5NC(c5ccc(Cl)cc5)C4)c3)c2cc1OC (stereo unspecified)
inactive: OVCAR-8 ovarian 29.1% | OVCAR-5 ovarian 114% | OVCAR-4 ovarian 101% | SK-OV-3 ovarian 124% | OVCAR-3 ovarian 62.6% | HS 578T breast 88.6% | NCI/ADR-RES ovarian 80.1%
active: SR leukemia -8.05% | RPMI-8226 leukemia -18.9%

CNC(=O)c1c(NC(=O)c2cccc(C(F)(F)F)c2F)sc2c1CCC(=O)C2
inactive: SR leukemia 20% | OVCAR-8 ovarian 16.8% | OVCAR-3 ovarian 12.5%
active: RPMI-8226 leukemia -0.669% | OVCAR-5 ovarian 4.83% | OVCAR-4 ovarian 8.78% | SK-OV-3 ovarian 4.35% | HS 578T breast 8.98% | NCI/ADR-RES ovarian 7.77%

O=C(c1ccc(Cl)cc1)C1[C@H](c2ccc(Cl)cc2)[C@@H](c2ccccc2)NC12C(=O)Nc1ccccc12 (stereo partly specified)
active: SR leukemia 3.54%
inactive: RPMI-8226 leukemia 40.1% | OVCAR-8 ovarian 64% | OVCAR-5 ovarian 71% | OVCAR-4 ovarian 59.7% | SK-OV-3 ovarian 102% | OVCAR-3 ovarian 47.7% | HS 578T breast 67.1% | NCI/ADR-RES ovarian 52.2%

COc1cc2c(cc1OC)C(Sc1ccc(C)cc1)c1c(nc(N)c(C#N)c1N)O2 (stereo unspecified)
active: SR leukemia -4.56% | RPMI-8226 leukemia -19.2% | OVCAR-8 ovarian 3.56% | OVCAR-5 ovarian -78.8% | OVCAR-4 ovarian -59.2% | SK-OV-3 ovarian -70.9% | OVCAR-3 ovarian -80.7% | HS 578T breast -6.15% | NCI/ADR-RES ovarian -32.1%

COc1cc(-c2nn(C(C)(C)C)cc2-c2ccnc(NCCCNS(=O)(=O)c3ccc(Cl)cc3)n2)ccc1Cl
inactive: SR leukemia 37.7% | RPMI-8226 leukemia 66.1% | OVCAR-8 ovarian 73.3% | OVCAR-5 ovarian 79.5% | OVCAR-4 ovarian 39.2% | SK-OV-3 ovarian 93.9% | OVCAR-3 ovarian 73.5% | HS 578T breast 70.5% | NCI/ADR-RES ovarian 67%

O=C(/C=C/c1ccc(F)cc1)c1ccc(O)cc1
inactive: SR leukemia 24.4% | RPMI-8226 leukemia 23.9% | OVCAR-8 ovarian 98.4% | OVCAR-5 ovarian 103% | OVCAR-4 ovarian 106% | SK-OV-3 ovarian 110% | IGROV1 ovarian 114% | HS 578T breast 107% | NCI/ADR-RES ovarian 106%

C=C(C)[C@@H]1CC[C@]2(C(=O)NCCCCCN(CCC#N)CCC#N)CC[C@]3(C)[C@H](CC[C@@H]4[C@@]5(C)CCC(=O)C(C)(C)[C@@H]5CC[C@]43C)[C@@H]12
inactive: SR leukemia 80.4% | RPMI-8226 leukemia 79.7% | OVCAR-8 ovarian 106% | OVCAR-5 ovarian 96.2% | OVCAR-4 ovarian 86% | SK-OV-3 ovarian 118% | OVCAR-3 ovarian 111% | HS 578T breast 103% | NCI/ADR-RES ovarian 108%

COc1ccc(OC)c(-c2nc(SCC(=O)c3ccc(Br)cc3)nc(Nc3ccc(S(N)(=O)=O)cc3)c2C#N)c1
inactive: SR leukemia 13.9% | RPMI-8226 leukemia 51.2% | OVCAR-8 ovarian 62.8% | OVCAR-5 ovarian 73.3% | OVCAR-4 ovarian 57.3% | SK-OV-3 ovarian 79.9% | HS 578T breast 13.4% | NCI/ADR-RES ovarian 74.4%

NS(=O)(=O)c1ccc(-n2cc(CN3CCNCC3)nn2)cc1
inactive: SR leukemia 100% | RPMI-8226 leukemia 110% | OVCAR-8 ovarian 110% | OVCAR-5 ovarian 106% | OVCAR-4 ovarian 105% | SK-OV-3 ovarian 110% | OVCAR-3 ovarian 111% | HS 578T breast 111% | NCI/ADR-RES ovarian 111%

ClC(Cl)c1nc(-c2ccco2)n2nc(-c3ccccc3)cc2n1
active: RPMI-8226 leukemia -25.5% | OVCAR-5 ovarian 2.76% | OVCAR-3 ovarian -29.9% | HS 578T breast -2.15% | NCI/ADR-RES ovarian 4.02%
inactive: SR leukemia 87.3% | OVCAR-8 ovarian 31.7% | OVCAR-4 ovarian 36.6% | SK-OV-3 ovarian 51%

NC(=O)c1cccc(C#CCNC[C@H]2C[C@@H](n3ccc4c(Cl)ncnc43)[C@H](O)[C@@H]2O)c1
inactive: SR leukemia 112% | RPMI-8226 leukemia 110% | OVCAR-8 ovarian 101% | OVCAR-5 ovarian 98.4% | OVCAR-4 ovarian 111% | SK-OV-3 ovarian 105% | OVCAR-3 ovarian 113% | HS 578T breast 101% | NCI/ADR-RES ovarian 106%

CNC(=O)c1cc(Oc2ccc3nc(NC(=O)c4ccc(N5CCOCC5)c(C(F)(F)F)c4)sc3c2)ccn1
inactive: SR leukemia 53.2% | RPMI-8226 leukemia 47.5% | OVCAR-8 ovarian 56.2% | OVCAR-5 ovarian 99% | OVCAR-4 ovarian 61.5% | SK-OV-3 ovarian 102% | IGROV1 ovarian 88.7% | HS 578T breast 69.6% | NCI/ADR-RES ovarian 70%

CCO/C=N/C1=C(C#N)C(c2ccc(F)cc2)c2sc3c(C)cccc3c2O1 (stereo unspecified)
active: OVCAR-3 ovarian -6.49%
inactive: SR leukemia 17.3% | RPMI-8226 leukemia 12.8% | OVCAR-8 ovarian 23.9% | OVCAR-5 ovarian 25.6% | OVCAR-4 ovarian 51% | SK-OV-3 ovarian 66.6% | HS 578T breast 24.6% | NCI/ADR-RES ovarian 12.1%

CNC(=O)c1cc(-n2ccc3cc(NC(=O)Nc4ccc(N5CCOCC5)c(C(F)(F)F)c4)ccc32)ccn1
active: SR leukemia 9.16% | RPMI-8226 leukemia -26.7%
inactive: OVCAR-8 ovarian 60.6% | OVCAR-5 ovarian 65.1% | OVCAR-4 ovarian 40.6% | SK-OV-3 ovarian 102% | HS 578T breast 32.2% | NCI/ADR-RES ovarian 47.9%

Cc1c(Cl)cccc1S(=O)(=O)Nc1ccc2c(c1)C(=O)N(C1CCC(=O)NC1=O)C2=O (stereo unspecified)
inactive: SR leukemia 97.1% | RPMI-8226 leukemia 84.5% | OVCAR-8 ovarian 47.8% | OVCAR-5 ovarian 97.3% | OVCAR-4 ovarian 69.1% | SK-OV-3 ovarian 106% | OVCAR-3 ovarian 105% | HS 578T breast 67.3% | NCI/ADR-RES ovarian 73.3%

CC(=O)c1cc(C(=O)N2c3ccccc3Sc3ccccc32)n2ccc3ccccc3c12
inactive: SR leukemia 16.6% | RPMI-8226 leukemia 50.3% | OVCAR-8 ovarian 32.7% | OVCAR-5 ovarian 69.7% | OVCAR-4 ovarian 73.6% | SK-OV-3 ovarian 48.7% | HS 578T breast 16% | NCI/ADR-RES ovarian 13.4%

NS(=O)(=O)c1ccc(Nc2cc(-c3ccccc3)nc(SCC(=O)c3ccccc3)n2)cc1
inactive: SR leukemia 101% | RPMI-8226 leukemia 93.7% | OVCAR-8 ovarian 99.3% | OVCAR-5 ovarian 104% | OVCAR-4 ovarian 102% | SK-OV-3 ovarian 110% | HS 578T breast 107% | NCI/ADR-RES ovarian 101%

Cc1ccc2sc3c(c2c1)OC(N)=C(C#N)C3c1cccc(F)c1 (stereo unspecified)
active: SR leukemia 9.55% | OVCAR-8 ovarian 4.8% | HS 578T breast 5.7% | NCI/ADR-RES ovarian 5.79%
inactive: RPMI-8226 leukemia 14.4% | OVCAR-5 ovarian 14.4% | OVCAR-4 ovarian 20.3% | SK-OV-3 ovarian 22.5%

NS(=O)(=O)c1ccc(-n2cc(CN3CCCCC3)nn2)cc1
inactive: SR leukemia 93.7% | RPMI-8226 leukemia 107% | OVCAR-8 ovarian 105% | OVCAR-5 ovarian 105% | OVCAR-4 ovarian 105% | SK-OV-3 ovarian 122% | OVCAR-3 ovarian 113% | HS 578T breast 100% | NCI/ADR-RES ovarian 109%

COc1cc(OC)c(S(N)(=O)=O)cc1C(=O)/C=C/c1ccc(Cl)cc1
active: SR leukemia -19.5% | RPMI-8226 leukemia -5.04% | OVCAR-8 ovarian 3% | IGROV1 ovarian 6.66%
inactive: OVCAR-5 ovarian 17.2% | OVCAR-4 ovarian 49.9% | SK-OV-3 ovarian 33.6% | HS 578T breast 13.2% | NCI/ADR-RES ovarian 20%

CCOC(=O)C(=O)/C(=C\c1ccc(Cl)cc1)C(=O)N1C(=S)NC(=O)C1CC(C)C (stereo unspecified)
inactive: SR leukemia 105% | RPMI-8226 leukemia 93.2% | OVCAR-8 ovarian 103% | OVCAR-5 ovarian 98.6% | OVCAR-4 ovarian 98.2% | SK-OV-3 ovarian 108% | OVCAR-3 ovarian 111% | HS 578T breast 106% | NCI/ADR-RES ovarian 101%

CN(C)CCCOc1ccc2c(c1)CN(C(=O)c1cc(C(=O)N3Cc4cccc(F)c4C3)ccc1O)C2
inactive: SR leukemia 96.8% | RPMI-8226 leukemia 98.9% | OVCAR-8 ovarian 101% | OVCAR-5 ovarian 108% | OVCAR-4 ovarian 99% | SK-OV-3 ovarian 112% | HS 578T breast 92.9% | NCI/ADR-RES ovarian 107%
